Common to all, as to test: NCI-60 one-dose screen, 48 h (100 = growth as untreated, 0 = no growth, -100 = all killed)
What all share (settings): 10 µM unless noted

Assay [1] relates to SR leukemia.
Assay [2] deals with RPMI-8226 leukemia.
Assay [3] deals with OVCAR-8 ovarian.
For assay [4], the system named is OVCAR-5 ovarian.
Assay [5] relates to OVCAR-4 ovarian.
For assay [6], the system named is SK-OV-3 ovarian.
Assay [7] has as its system IGROV1 ovarian.
Assay [8] concerns OVCAR-3 ovarian.
Assay [9] deals with HS 578T breast.
Assay [10] deals with NCI/ADR-RES ovarian.
Assay [11] relates to T-47D breast.
Assay [12] concerns BT-549 breast.
For assay [13], the system named is MDA-MB-435 melanoma.
Assay [14] concerns SW-620 colon.
Assay [15] deals with MCF7 breast.
Assay [16] has as its system HCT-116 colon.
The test system of assay [17] is HCC-2998 colon.
The test system of assay [18] is KM12 colon.

The text below walks through data of PubChem BioAssay (NCI).

This is part of a sample that, as a whole, favours compounds with a hit. Of some 83,000 tested, about 20% had one in any assay.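 96-well plates, one dose, 48 hours. Percent growth reported; active if below 10.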 A number with no mark means an inactive call. Activity calls are given as the source filed them.

In the case of `N[C@H]1CN(C(=O)c2cc3cc(Br)c(F)c(F)c3[nH]2)C[C@@H]1O`, the growth in assay [1] was 108%; in assay [2], 98%; in assay [3] it was 100%; in assay [4], 94.3%; in [5], 110%; in [6], 100%. The growth was 84.6% in [7]; 102% in assay [8]; 98.9% in assay [9]; 100% in assay [10]; 91.3% in [11]; 89.5% in assay [12]. Besides, the growth is 99.2% in [13]; 101% in assay [14]; 89.3% in assay [15]; 93.6% in [16]; 93.3% in assay [17]; 104% in assay [18].

With `CC(C)(C)Nc1c(-c2cccs2)nc2ncccn12`, the growth in [1] is 92.4%; in [2], 94.2%; in assay [3], 104%; in assay [4] it was 108%; in assay [5], 103%; in assay [6] it was 99.9%. Also, the growth was 102% in assay [7]; 102% in assay [8]; 97.8% in [9]; 104% in [10]; 93.1% in assay [11]; 105% in assay [12]. Besides, the growth was 107% in assay [13]; 103% in [14]; 93.8% in [15]; 98.6% in assay [16]; 100% in [17]; 97.5% in assay [18].

As to `Nc1ncnc2c1c(-c1ccc(Oc3ccccc3)cc1)nn2C[C@@H]1SSC[C@@H]1O`, the growth is -37.4% (active) in assay [1]; 51.5% in assay [2]; 69.9% in assay [3]; 78.3% in [4]; 44.6% in assay [5]; 3.68% (active) in assay [6]. Also, the growth in assay [7] was -6.92% (active); in assay [8], 3.23% (active); in assay [9] it was 56.6%; in assay [10], 61.3%; in [11] it was -30.9% (active); in assay [12], 83%. The growth was -90.9% (active) in [13]; 25.4% in [14]; -4.42% (active) in assay [15]; 7.61% (active) in assay [16]; 56.5% in [17]; 37.2% in assay [18].

In the case of `CC(C)CSc1nc(NN)c(C#N)c(-c2ccccc2)n1`, the growth was 109% in assay [1]; 100% in assay [2]; 105% in assay [3]; 104% in assay [4]; 86.9% in assay [5]; 100% in assay [6]. Moreover, the growth in assay [7] is 103%; in assay [8], 91%; in [9] it was 95.7%; in assay [10] it was 92.3%; in assay [11], 87%; in [12] it was 96.2%. For the same compound, the growth in [13] is 101%; in assay [14], 99.3%; in [15], 88.2%; in assay [16], 95.7%; in assay [17], 95%; in assay [18], 81.3%.

Consider `CC(C)C(C(=O)NCCN1CCOCC1)N1C(=O)/C(=C/c2ccc(Br)cc2)SC1=S` (configuration not stated), for which the growth in assay [1] is 111%; in [2], 98%; in [3], 108%; in assay [4], 102%; in assay [5], 105%; in [6] it was 112%. Also, the growth in assay [7] was 108%; in assay [8], 104%; in [9], 95.1%; in assay [10], 96.7%; in [11], 94.1%; in assay [12], 99%. Also, the growth in assay [13] is 101%; in [14] it was 102%; in [15], 95.3%; in [16] it was 94.8%; in assay [17], 107%; in assay [18], 99.7%.

On to `COc1cccc(/C=C/C(=O)Nc2cc(OC)c3c(c2)OCO3)c1`, for which the growth was 81.5% in assay [1]; 57.1% in assay [2]; 105% in [3]; 89.1% in assay [4]; 96.4% in assay [5]; 104% in assay [6]. The growth in [7] is 108%; in [8], 110%; in assay [9], 98.8%; in [10], 93.2%; in [11] it was 94.7%; in [12] it was 108%. Also, the growth in assay [13] is 78.9%; in assay [14], 107%; in assay [15] it was 102%; in assay [16] it was 100%; in assay [17], 97%; in assay [18], 89.1%.

As to `COc1ccncc1S(=O)(=O)NC(=O)Nc1ccc(Cl)c(Cl)c1`, the growth was 74.8% in assay [1]; 46.2% in assay [2]; 97.8% in assay [3]; 89.6% in [4]; 95.7% in [5]; 114% in [6]. Further, the growth was 82.7% in assay [7]; 90% in assay [8]; 93.9% in [9]; 89.8% in [10]; 78.1% in [11]; 111% in assay [12]. Further, the growth in [13] is 100%; in [14] it was 99.6%; in assay [15], 105%; in assay [16], 91.7%; in assay [17], 101%; in assay [18] it was 91.9%.

On to `COc1ccc(-c2nc(/C=N/Nc3cc(C)nc4ccc(Br)cc34)c(C)o2)cc1`, for which the growth in assay [1] is -21% (active); in assay [2] it was -54.5% (active); in assay [3], -53.3% (active); in [4], -97.5% (active); in assay [5], -94.9% (active); in assay [6] it was 93.2%. Also, the growth in assay [7] is -80.5% (active); in assay [8] it was -96.6% (active); in assay [9], -44.4% (active); in assay [10] it was -65.9% (active); in assay [11], -42.1% (active); in assay [12] it was 91%. The growth in [13] is -95.6% (active); in assay [14] it was -86.6% (active); in assay [15], -75.2% (active); in assay [16], -74.6% (active); in [17], -67.1% (active); in assay [18], -90.4% (active).

Turning to `CCn1c2ccccc2c2cc(NC(=O)Nc3ccc([N+](=O)[O-])cc3C)ccc21`, the growth in assay [1] is -2.84% (active); in assay [2] it was -21.4% (active); in assay [3], 49.9%; in assay [4], 57.9%; in assay [5], 44.2%; in assay [6], 74.9%. For the same compound, the growth is 43% in assay [7]; -2.64% (active) in assay [8]; 52.7% in assay [9]; 23.1% in assay [10]; 29.3% in assay [11]; 79.2% in [12]. Besides, the growth in assay [13] is 17.4%; in assay [14] it was 51.9%; in [15], 35.7%; in assay [16], 31.6%; in [17], 10.5%; in assay [18], 26.5%.
